Results taken from ChEMBL document CHEMBL4513146, “CO-ADD screening of Karazin Kharkiv National University (Ukraine) compounds”.
Potency and affinity values are given separately.

Columns and labels:
Klebsiella pneumoniae = conditions: Concentration 32 ug.mL-1;; ASSAY_TEST Inhibition of Bacterial Growth; detection method Absorption (OD600); MEDIA CAMHB; plate type 384well; NBS; CORNING #3640; time 18 hr
Candida albicans = conditions: Concentration 32 ug.mL-1; ASSAY_TEST Inhibition of Fungal Growth; detection method Absorption (OD530)
Cryptococcus neoformans = conditions: Concentration 32 ug.mL-1; ASSAY_TEST Inhibition of Fungal Growth; detection method Resazurin; Absorption (OD600-OD570); plate type 384well; NBS; CORNING #3640

| SMILES | Inhibition (Klebsiella pneumoniae) [%] | Inhibition (Candida albicans) [%] | Inhibition (Cryptococcus neoformans) [%] |
| --- | --- | --- | --- |
| CCc1nnc2c(SCC(=O)NCc3ccccc3Cl)nc3ccccc3n12 | 8.04 | 1.39 | -17.43 |
| Cc1cccc(Oc2nccn3c(=O)n(CC(=O)NCCCc4ccccc4)nc23)c1C | 15.41 | 0.59 | -6.84 |
| Cc1ccc(Oc2nccn3c(=O)n(CC(=O)Nc4ccc(Cl)cc4F)nc23)cc1 | 8.24 | 4.29 | -15 |
| O=C(CSc1nnc2c(=O)n(-c3ccc(F)cc3)ccn12)NCC1CCCO1 (stereo not drawn) | 7.61 | 4.29 | -18.42 |
| O=c1c2sccc2n2c(=O)n(Cc3ccccc3Cl)nc2n1Cc1cccs1 | -3.57 | 32.61 | -5.81 |
| CCOc1ccc(-n2ccn3c(SCC(=O)c4ccc(OC)cc4)nnc3c2=O)cc1 | 12.65 | 0.38 | -12.6 |
| Cc1ccc(-c2cc3c4nn(CC(=O)Nc5ccc6c(c5)OCO6)c(=O)n4ccn3n2)cc1 | 10 | 9.65 | -32.25 |
| COc1ccc(-c2cc3c4nnc(SCC(=O)Nc5ccccc5Cl)n4ccn3n2)cc1 | 1.23 | 2.61 | -26.87 |
| COc1cccc(Oc2nccn3c(=O)n(CC(=O)NC4CCCCC4)nc23)c1 | 9.68 | -1.29 | -8.14 |
| COc1cccc(Sc2nc3ccccc3n3c(=O)n(CC(=O)Nc4ccc(C)c(C)c4)nc23)c1 | 5.05 | 20.61 | -4.85 |
| Cc1ccc(-c2cc3c4nn(CC(=O)NCc5ccccc5Cl)c(=O)n4ccn3n2)cc1C | 7.47 | -1.05 | -5.01 |
| Cc1ccc(NC(=O)Cn2c(=O)c3nnc(C)n3c3ccccc32)cc1F | 7.95 | 2.03 | -16.64 |
| CN(C)c1nc2ccccc2n2c(=O)n(CC(=O)Nc3ccc4c(c3)OCO4)nc12 | 0.98 | -0.89 | -12.71 |
| Cc1ccc(-c2cc3c4nn(CC(=O)Nc5ccc6c(c5)OCCO6)c(=O)n4ccn3n2)cc1C | 12.57 | 1.55 | -15.09 |
| COc1ccc(OC)c(NC(=O)Cn2nc3c(Sc4ccccc4)nc4ccccc4n3c2=O)c1 | 8.31 | 2.83 | -24.8 |
| COc1cccc(-n2ccn3c(SCC(=O)NC(C)C)nnc3c2=O)c1 | 10.83 | 1.96 | -12.8 |
| COc1ccc(CNC(=O)Cn2nc3c4cc(-c5ccc(C)c(C)c5)nn4ccn3c2=O)cc1 | 7.73 | 11.15 | -12.47 |
| Cc1cc(Br)ccc1NC(=O)Cn1nc2c(Sc3cccc(F)c3)nccn2c1=O | 4.98 | 6.11 | -9.53 |
| Cc1ccc(-c2ccc3nn(CC(=O)N4CCN(c5ccc(F)cc5)CC4)c(=O)n3n2)cc1C | 1.03 | 7.38 | -10.89 |
| O=C(CSc1nnc2c3cc(-c4ccccc4)nn3ccn12)NCc1ccccc1Cl | 7.7 | 0.55 | -17.16 |
| CC(C)(C)OC(=O)N1CCC(NC(=O)CCc2nnc3ccc(-c4ccccc4)nn23)CC1 | 12.09 | 0.97 | -4.02 |

| SMILES | Inhibition (Klebsiella pneumoniae) [%] | Inhibition (Candida albicans) [%] | Inhibition (Cryptococcus neoformans) [%] |
| --- | --- | --- | --- |
| COc1cccc(NC(=O)Cn2nc3ccc(-c4ccc(C)c(C)c4)nn3c2=O)c1 | -6.86 | 8.09 | -10.05 |
| Cc1nnc2c(SCC(=O)Nc3cccc(Br)c3)nc3ccccc3n12 | 10.33 | 5.04 | -3.71 |
| COc1cccc(NC(=O)Cn2nc3c(=O)n(-c4ccc(Br)cc4)ccn3c2=O)c1 | 6.98 | 1.08 | -6.3 |
| COc1cccc(-n2ccn3c(SCC(=O)Nc4ccc(C(C)C)cc4)nnc3c2=O)c1 | -7.28 | 18.36 | -10.59 |
| CCc1ccccc1NC(=O)Cn1nc2n(CCC(C)C)c(=O)c3sccc3n2c1=O | 0.67 | 8.44 | -17.68 |
| O=C(Cn1nc2c(N3CCOCC3)nccn2c1=O)NCc1ccccc1Cl | 10.56 | 3.88 | -5.18 |
| Cc1cccc(Oc2nc3ccccc3n3c(=O)n(CC(=O)Nc4cccc(C#N)c4)nc23)c1C | 4.26 | 5.6 | -21.56 |
| O=C(CCc1nnc2c(N3CCCCC3)nc3ccccc3n12)NCc1ccc2c(c1)OCO2 | 14.18 | 10.16 | -25.55 |
| Cc1cccc(NC(=O)Cn2nc3c(Sc4ccccc4)nccn3c2=O)c1 | -4.33 | 0.01 | -4.87 |
| O=C(CSc1nnc2c(=O)n(-c3ccc(Br)cc3)ccn12)Nc1cccc(Cl)c1 | 6.37 | 6.02 | -15.78 |
| Cc1oc(-c2ccccc2)nc1CSc1nc2ccccc2n2c(C)nnc12 | 7.15 | 9.66 | -6.62 |
| CCCCn1c(=O)c2sccc2n2c(=O)n(CC(=O)NC(C)C)nc12 | 11.23 | 0.06 | -16.69 |
| CCOc1ccc(-n2ccn3c(SCC(=O)c4cccc(OC)c4)nnc3c2=O)cc1 | 9.6 | 2.55 | -9.06 |
| Cc1ccc(Oc2nccn3c(=O)n(CC(=O)N4CCN(c5ccc(F)cc5)CC4)nc23)cc1 | 19.83 | 0.18 | -7.7 |
| COc1ccc(-c2cc3c4nnc(SCC(=O)Nc5ccc(C#N)cc5)n4ccn3n2)cc1 | 5.83 | 1.48 | -17.71 |
| O=C(Cn1nc2c(Oc3ccccc3)nccn2c1=O)Nc1ccc(F)cc1Cl | 3.51 | 0.77 | -10.04 |
| CSc1cccc(NC(=O)Cn2nc3c(Sc4cccc(F)c4)nccn3c2=O)c1 | 0.95 | 3.02 | -2.39 |
| Cc1nnc2c(S(=O)(=O)N(Cc3cc(F)cc(F)c3)c3cccc(F)c3)cccn12 | 4.57 | 6.53 | -8.02 |
| CCc1ccc(N(Cc2cccc(F)c2)S(=O)(=O)c2cccn3c(CC)nnc23)cc1 | 9.15 | 4.6 | -6.35 |
| COc1cccc(-n2ccn3c(SCC(=O)NCc4ccc(Cl)cc4)nnc3c2=O)c1 | 6.58 | 0.82 | -6.96 |
| NC(=O)CSc1nnc2c(=O)n(-c3ccccc3)ccn12 | 15.37 | 2.06 | -20.31 |

| SMILES | Inhibition (Klebsiella pneumoniae) [%] | Inhibition (Candida albicans) [%] | Inhibition (Cryptococcus neoformans) [%] |
| --- | --- | --- | --- |
| Cc1ccc(CN(c2ccc(F)cc2)S(=O)(=O)c2ccc3nnc(C)n3c2)cc1 | -1.29 | 5.66 | -6.24 |
| COc1ccc(-c2cc3c4nn(CC(=O)NCc5ccc(Cl)cc5)c(=O)n4ccn3n2)cc1 | 20.18 | 0.12 | -24.2 |
| Cc1cccc(N(CC(=O)OC(C)(C)C)S(=O)(=O)c2cccn3c(C)nnc23)c1 | 8.25 | 2.37 | -7.45 |
| O=C(Cn1nc2nc(Nc3ccc(F)cc3)ccn2c1=O)N1CCCC1 | 10.98 | 0.53 | -8.71 |
| CCCN(C)c1nccn2c(=O)n(CC(=O)Nc3cccc(Br)c3)nc12 | 8.58 | 1.99 | -9.25 |
| O=C(Cn1nc2c(Sc3ccccc3)nccn2c1=O)Nc1ccc2c(c1)OCO2 | 1.19 | 12.77 | -5.13 |
| Cc1cc(C)c(C(=O)CSc2nnc3c(=O)n(-c4ccc(F)c(F)c4)ccn23)cc1C | 9.61 | 5.94 | -8.7 |
| CC(C)(C)Sc1ccc2nn(CC(=O)N3CCN(c4ccc(F)cc4)CC3)c(=O)n2n1 | 10 | 3.9 | -8.43 |
| O=c1n(Cc2cccc(Cl)c2)nc2ccc(-c3ccccc3)nn12 | 19.54 | 2.36 | -20.37 |
| COc1ccc(-c2nc(CSc3nc4ccccc4n4c(C(C)C)nnc34)c(C)o2)cc1 | 4.67 | 2.32 | -16.11 |
| Cc1ccc(Cn2nc3c(=O)n(-c4cccc(F)c4)ccn3c2=O)cc1 | 1.12 | 5.68 | -10.74 |
| Cc1ccc(NC(=O)Cn2nc3c(SC4CCCCC4)nccn3c2=O)c(Br)c1 | 3.74 | 0.73 | -7.42 |
| CC(C)CCn1c(=O)c2ccc(C(=O)NC3CCCC3)cc2n2c(=O)n(CC#N)nc12 | 12.37 | 2.41 | -21.13 |
| CCc1cccc(C)c1NC(=O)Cn1nc2ccc(SCc3ccc(Cl)cc3)nn2c1=O | 2.49 | 52.47 | -13.19 |
| CCc1ccc(N(Cc2ccccc2C)S(=O)(=O)c2cccn3c(C)nnc23)cc1 | 3.93 | 5.07 | -8.38 |
| C=Cc1ccc(CN(c2ccc(Cl)cc2)S(=O)(=O)c2cccn3c(C)nnc23)cc1 | 7.52 | 0.36 | -8.75 |
| O=C(Cn1nc2c(SC3CCCCC3)nccn2c1=O)Nc1cccc(Br)c1 | -4.59 | 26.25 | -20.18 |
| Cc1nnc2ccc(S(=O)(=O)N(Cc3cccc(F)c3)c3ccc(F)c(F)c3)cn12 | 2.49 | 1.97 | -11.8 |
| Cc1nnc2c(=S)[nH]c3ccccc3n12 | 21.93 | -0.01 | -43.69 |
